Source: PubChem BioAssay AID1159580 (chemical genetic matrix, 2015)
In all, about 5,500 compounds went through this assay and about 2,000 (36%) were called active. Inconclusive results (about 18%) are left out. No stated cut-off is given here; in the data, active means normalized growth mostly below about 0.91 (no sharp cut-off); inconclusive means no clear call, values can overlap the other calls; inactive means mostly above about 0.92. This is one part of the list.

Assay: chemical genetic growth profiling, strain panel (AID 1159580);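 further: tested at 20 µM; growth read once vehicle control cultures reached saturation at 30 °C; 1 = growth at the plate median or of vehicle wells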
Details: growth OD

Measured: normalized growth

c1ccc(N=Nc2ccccc2)cc1
inactive: S. cerevisiae deletion strains, locus YJR066W, strain TOR1, stronger effect = lower value 0.95 | S. cerevisiae deletion strains, locus YJR075W, strain HOC1, stronger effect = lower value 0.98 | S. cerevisiae deletion strains, locus YKL009W, strain mrt4, stronger effect = lower value 1 | S. cerevisiae deletion strains, locus YKL068W, stronger effect = lower value 1.02 | S. cerevisiae deletion strains, locus YKL085W, strain MDH1 (second series), stronger effect = lower value 1.01 | S. cerevisiae deletion strains, locus YKL085W, strain MDH1, stronger effect = lower value 1.01 | S. cerevisiae deletion strains, locus YKL160W, strain elf1, stronger effect = lower value 0.996 | S. cerevisiae deletion strains, locus YKL190W, strain CNB1, stronger effect = lower value 0.993 | S. cerevisiae deletion strains, locus YKR001C, strain vps1, stronger effect = lower value 0.979 | S. cerevisiae deletion strains, locus YKR026C, strain gcn3, stronger effect = lower value 0.982 | S. cerevisiae deletion strains, locus YKR091W, strain srl3, stronger effect = lower value 0.987 | S. cerevisiae deletion strains, locus YLL001W, strain dnm1, stronger effect = lower value 0.977 | S. cerevisiae deletion strains, locus YLL026W, stronger effect = lower value 0.986 | S. cerevisiae deletion strains, locus YLL041C, strain sdh2, stronger effect = lower value 0.989 | S. cerevisiae deletion strains, locus YLR027C, strain aat2, stronger effect = lower value 0.983 | S. cerevisiae deletion strains, locus YLR039C, strain RIC1, stronger effect = lower value 0.878 | S. cerevisiae deletion strains, locus YLR058C, strain SHM2, stronger effect = lower value 0.992 | S. cerevisiae deletion strains, locus YLR102C, strain apc9, stronger effect = lower value 1.03 | S. cerevisiae deletion strains, locus YLR113W, strain HOG1, stronger effect = lower value 0.978 | S. cerevisiae deletion strains, locus YLR221C, strain rsa3, stronger effect = lower value 0.984 | S. cerevisiae deletion strains, locus YLR258W, strain gsy2, stronger effect = lower value 0.974 | S. cerevisiae deletion strains, locus YLR262C, strain YPT6 (second series), stronger effect = lower value 0.921 | S. cerevisiae deletion strains, locus YLR262C, strain YPT6, stronger effect = lower value 0.887 | S. cerevisiae deletion strains, locus YLR268W, strain sec22, stronger effect = lower value 0.988 | S. cerevisiae deletion strains, locus YLR320W, strain mms22, stronger effect = lower value 0.993 | S. cerevisiae deletion strains, locus YLR330W, strain CHS5, stronger effect = lower value 1.01 | S. cerevisiae deletion strains, locus YLR342W, strain FKS1 (second series), stronger effect = lower value 0.966 | S. cerevisiae deletion strains, locus YLR342W, strain FKS1, stronger effect = lower value 0.994 | S. cerevisiae deletion strains, locus YLR357W, strain rsc2, stronger effect = lower value 0.97 | S. cerevisiae deletion strains, locus YLR370C, strain arc18, stronger effect = lower value 0.996 | S. cerevisiae deletion strains, locus YLR371W, strain rom2, stronger effect = lower value 1.02 | S. cerevisiae deletion strains, locus YLR384C, strain iki3, stronger effect = lower value 0.973 | S. cerevisiae deletion strains, locus YLR418C, strain cdc73, stronger effect = lower value 1 | S. cerevisiae deletion strains, locus YML016C, strain PPZ1, stronger effect = lower value 1.01 | S. cerevisiae deletion strains, locus YML032C, strain rad52, stronger effect = lower value 1.01 | S. cerevisiae deletion strains, locus YML120C, strain ndi1, stronger effect = lower value 0.976 | S. cerevisiae deletion strains, locus YML124C, strain tub3, stronger effect = lower value 1.03 | S. cerevisiae deletion strains, locus YMR058W, strain fet3, stronger effect = lower value 0.99 | S. cerevisiae deletion strains, locus YMR078C, strain ctf18, stronger effect = lower value 1.01 | S. cerevisiae deletion strains, locus YMR125W, strain sto1, stronger effect = lower value 0.978 | S. cerevisiae deletion strains, locus YMR129W, stronger effect = lower value 0.991 | S. cerevisiae deletion strains, locus YMR205C, strain PFK2, stronger effect = lower value 0.952 | S. cerevisiae deletion strains, locus YMR223W, strain ubp8, stronger effect = lower value 1 | S. cerevisiae deletion strains, locus YMR231W, strain pep5, stronger effect = lower value 0.991 | S. cerevisiae deletion strains, locus YMR263W, strain SAP30, stronger effect = lower value 0.972 | S. cerevisiae deletion strains, locus YMR307W, strain GAS1, stronger effect = lower value 0.945 | S. cerevisiae deletion strains, locus YNL067W, strain RPL9B, stronger effect = lower value 0.975 | S. cerevisiae deletion strains, locus YNL071W, strain lat1, stronger effect = lower value 1 | S. cerevisiae deletion strains, locus YNL183C, strain NPR1, stronger effect = lower value 0.904 | S. cerevisiae deletion strains, locus YNL209W, strain ssb2, stronger effect = lower value 0.991 | S. cerevisiae deletion strains, locus YNL233W, strain BNI4, stronger effect = lower value 0.971 | S. cerevisiae deletion strains, locus YNL248C, strain rpa49, stronger effect = lower value 0.993 | S. cerevisiae deletion strains, locus YNL250W, strain rad50, stronger effect = lower value 1.03 | S. cerevisiae deletion strains, locus YNL271C, strain bni1, stronger effect = lower value 1.03 | S. cerevisiae deletion strains, locus YNL298W, strain CLA4, stronger effect = lower value 1 | S. cerevisiae deletion strains, locus YNL307C, strain MCK1, stronger effect = lower value 1 | S. cerevisiae deletion strains, locus YNL322C, strain KRE1 (second series), stronger effect = lower value 0.974 | S. cerevisiae deletion strains, locus YNR049C, strain mso1, stronger effect = lower value 0.994 | S. cerevisiae deletion strains, locus YNR052C, strain pop2, stronger effect = lower value 1.03 | S. cerevisiae deletion strains, locus YOL006C, strain TOP1, stronger effect = lower value 0.974 | S. cerevisiae deletion strains, locus YOL012C, strain htz1 0.782 | S. cerevisiae deletion strains, locus YOL147C, strain pex11, stronger effect = lower value 1.02 | S. cerevisiae deletion strains, locus YOR001W, strain rrp6, stronger effect = lower value 0.991 | S. cerevisiae deletion strains, locus YOR061W, strain CKA2, stronger effect = lower value 1 | S. cerevisiae deletion strains, locus YOR069W, strain VPS5, stronger effect = lower value 1 | S. cerevisiae deletion strains, locus YOR070C, strain gyp1, stronger effect = lower value 0.985 | S. cerevisiae deletion strains, locus YOR080W, strain dia2, stronger effect = lower value 0.974 | S. cerevisiae deletion strains, locus YOR083W, strain WHI5, stronger effect = lower value 0.989 | S. cerevisiae deletion strains, locus YOR106W, strain vam3, stronger effect = lower value 0.987 | S. cerevisiae deletion strains, locus YOR136W, strain idh2, stronger effect = lower value 1.02 | S. cerevisiae deletion strains, locus YOR144C, strain elg1, stronger effect = lower value 1.02 | S. cerevisiae deletion strains, locus YOR184W, strain ser1, stronger effect = lower value 0.912 | S. cerevisiae deletion strains, locus YOR231W, strain MKK1, stronger effect = lower value 0.944 | S. cerevisiae deletion strains, locus YOR265W, strain rbl2, stronger effect = lower value 0.985 | S. cerevisiae deletion strains, locus YOR270C, strain vph1, stronger effect = lower value 1.11 | S. cerevisiae deletion strains, locus YOR290C, strain snf2, stronger effect = lower value 0.998 | S. cerevisiae deletion strains, locus YOR316C, strain cot1, stronger effect = lower value 1.03 | S. cerevisiae deletion strains, locus YPL051W, strain arl3, stronger effect = lower value 0.987 | S. cerevisiae deletion strains, locus YPL055C, strain LGE1, stronger effect = lower value 0.995 | S. cerevisiae deletion strains, locus YPL078C, strain atp4, stronger effect = lower value 0.979 | S. cerevisiae deletion strains, locus YPL106C, strain sse1, stronger effect = lower value 0.98 | S. cerevisiae deletion strains, locus YPL240C, strain hsp82, stronger effect = lower value 0.986 | S. cerevisiae deletion strains, locus YPL256C, strain CLN2, stronger effect = lower value 0.953 | S. cerevisiae deletion strains, locus YPR119W, strain clb2, stronger effect = lower value 1.03 | S. cerevisiae deletion strains, locus YPR141C, strain kar3, stronger effect = lower value 1.03 | S. cerevisiae deletion strains, locus YPR163C, strain tif3, stronger effect = lower value 1.04 | S. cerevisiae deletion strains, locus YPR167C, strain met16, stronger effect = lower value 1.02 | S. cerevisiae deletion strains, strain wtn01, stronger effect = lower value 1.04 | S. cerevisiae strains, strain wild type, stronger effect = lower value 1
